{"source": "paper PMC4336329", "about": "(PLoS ONE, 2015)", "note": "Out of some 310,000 compounds screened, about 14,000 (4.5%) showed an effect of 50% or more. The effect is printed as a negative number. What follows is part of a selection rich in strong results, with near analogues and random picks from the rest.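 Note: peak tail current of the secondary pulse compared with the same well before compound.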", "data": [{"molecular_target": "human ether-à-go-go-related gene (hERG) potassium channel (human, UniProt Q12809)", "sequence (Q12809 whole entry, looked up)": "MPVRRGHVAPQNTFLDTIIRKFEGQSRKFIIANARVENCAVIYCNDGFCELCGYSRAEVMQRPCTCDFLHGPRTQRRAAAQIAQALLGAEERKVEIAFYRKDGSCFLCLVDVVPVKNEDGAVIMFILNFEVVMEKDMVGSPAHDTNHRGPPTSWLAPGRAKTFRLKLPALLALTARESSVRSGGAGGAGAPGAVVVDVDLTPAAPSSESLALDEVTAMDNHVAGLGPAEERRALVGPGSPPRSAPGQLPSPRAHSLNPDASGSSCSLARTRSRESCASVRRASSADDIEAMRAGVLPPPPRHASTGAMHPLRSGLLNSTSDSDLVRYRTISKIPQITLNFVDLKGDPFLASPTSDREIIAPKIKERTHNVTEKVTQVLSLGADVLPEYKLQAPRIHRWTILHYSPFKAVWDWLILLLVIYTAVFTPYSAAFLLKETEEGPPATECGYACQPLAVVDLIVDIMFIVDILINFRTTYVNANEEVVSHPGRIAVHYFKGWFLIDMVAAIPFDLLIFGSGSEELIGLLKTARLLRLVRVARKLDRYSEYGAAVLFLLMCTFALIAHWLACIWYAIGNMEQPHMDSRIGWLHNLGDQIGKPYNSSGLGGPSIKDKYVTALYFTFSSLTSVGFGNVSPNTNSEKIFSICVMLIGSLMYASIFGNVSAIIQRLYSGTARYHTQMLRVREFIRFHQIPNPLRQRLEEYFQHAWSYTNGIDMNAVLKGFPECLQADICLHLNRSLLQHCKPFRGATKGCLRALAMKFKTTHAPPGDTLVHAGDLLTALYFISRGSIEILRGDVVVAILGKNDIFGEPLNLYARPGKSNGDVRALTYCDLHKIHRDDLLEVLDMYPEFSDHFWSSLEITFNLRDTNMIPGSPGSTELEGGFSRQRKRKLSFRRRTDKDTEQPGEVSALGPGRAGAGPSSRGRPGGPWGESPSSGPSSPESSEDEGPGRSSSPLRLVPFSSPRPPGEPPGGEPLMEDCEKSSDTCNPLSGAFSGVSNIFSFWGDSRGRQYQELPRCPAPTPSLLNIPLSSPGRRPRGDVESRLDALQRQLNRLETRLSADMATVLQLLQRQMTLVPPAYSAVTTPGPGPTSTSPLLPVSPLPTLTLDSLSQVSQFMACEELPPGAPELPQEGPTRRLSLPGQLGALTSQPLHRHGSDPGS", "experiment": "primary screen, population patch clamp on CHO cells stably expressing hERG; higher = less effect of the substance", "units": {"hERG current change (%, negative = inhibition) at 10uM": "%"}, "values": [{"smiles": "O=C(CN1CCN(Cc2ccc3c(c2)OCO3)CC1)Nc1cc(S(=O)(=O)N2CCCC2)ccc1Cl", "hERG current change (%, negative = inhibition) at 10uM": -18.8}, {"smiles": "N#Cc1cccc(NC(=O)CN2CCCCCC2)c1", "hERG current change (%, negative = inhibition) at 10uM": -10.9}, {"smiles": "COc1ccc(N2CCN(C(C)C(=O)N3CCc4ccccc43)CC2)cc1", "note": "(stereo not shown)", "hERG current change (%, negative = inhibition) at 10uM": -17.7}, {"smiles": "CCn1c(SCC(=O)NC(=O)NC(C)(C)C)nc2ccccc21", "hERG current change (%, negative = inhibition) at 10uM": 4.41}, {"smiles": "COc1ccccc1NC(=O)C(=O)NCc1ccncc1", "hERG current change (%, negative = inhibition) at 10uM": -5.14}, {"smiles": "COC(=O)c1ccc(NC(=O)CS(=O)(=O)Cc2ccccc2)cc1", "hERG current change (%, negative = inhibition) at 10uM": 1.28}, {"smiles": "O=C(c1cccs1)N1CCN(c2ccc(Cl)cc2)CC1", "hERG current change (%, negative = inhibition) at 10uM": -13.4}, {"smiles": "CCCCCCCNC(=O)C1(CC2CC(c3ccc(Cl)cc3)=NO2)CCN(C(=O)c2ccccc2)CC1", "note": "(stereo not shown)", "hERG current change (%, negative = inhibition) at 10uM": -15.8}, {"smiles": "CN(C)CCO/N=C(\\c1ccc(Br)cc1)c1cccnc1.O=C(O)C(=O)O", "hERG current change (%, negative = inhibition) at 10uM": -63.5}, {"smiles": "COc1cc(OC)cc(-c2c(-c3cccs3)c3cc(-c4ccc(OC)c(F)c4)ccc3n2C)c1", "hERG current change (%, negative = inhibition) at 10uM": 12.3}, {"smiles": "Cc1cccc(CN2CCCC(C(=O)N3CCc4ccccc4C3)C2)c1.O=C(O)C(=O)O", "note": "(stereo not shown)", "hERG current change (%, negative = inhibition) at 10uM": -51.3}, {"smiles": "N#Cc1ccc(-c2nc3ccccc3nc2-c2ccccc2)cc1C#N", "hERG current change (%, negative = inhibition) at 10uM": 21.7}, {"smiles": "CC(Oc1ccccc1)C(=O)Nc1c2c(nn1-c1ccccc1)CS(=O)(=O)C2", "note": "(stereo not shown)", "hERG current change (%, negative = inhibition) at 10uM": 18.2}, {"smiles": "Cc1onc(-c2ccccc2Cl)c1C(=O)OCC(=O)N1CCN(c2ccccc2)CC1", "hERG current change (%, negative = inhibition) at 10uM": -16.1}, {"smiles": "CCOCC(=O)Nc1cc(-c2cn3cccnc3n2)ccc1C", "hERG current change (%, negative = inhibition) at 10uM": 6.69}, {"smiles": "CCn1c(SCC(=O)N/N=C/C=C/c2ccccc2[N+](=O)[O-])nnc1-c1ccccc1", "hERG current change (%, negative = inhibition) at 10uM": -36.6}, {"smiles": "CC(C)NC(=S)N1CCN(C/C=C/c2ccccc2)CC1", "hERG current change (%, negative = inhibition) at 10uM": -15.5}, {"smiles": "Cc1ccc(NC(=O)C(c2ccccc2)N2CCN(CC(=O)NC3CC3)CC2)cc1Cl", "note": "(stereo not shown)", "hERG current change (%, negative = inhibition) at 10uM": -46.7}, {"smiles": "Cc1ccc(OCC(O)CN2CCN(CC(O)COc3ccc(C)cc3Cl)CC2)c(Cl)c1", "note": "(stereo not shown)", "hERG current change (%, negative = inhibition) at 10uM": -24.3}, {"smiles": "COc1ccc2c(c1)C(c1ccc(N3CCOCC3)cc1)=NNC(c1cccnc1)=N2", "hERG current change (%, negative = inhibition) at 10uM": -5.34}, {"smiles": "COc1ccc(C(CCNCc2ccc(F)cc2)c2ccc(F)cc2)cc1", "note": "(stereo not shown)", "hERG current change (%, negative = inhibition) at 10uM": -64.6}, {"smiles": "COc1ccc(OC)c(/C=N/NC(=O)c2cc[n+](CC(=O)c3ccccc3)cc2)c1.[Br-]", "hERG current change (%, negative = inhibition) at 10uM": -5.33}, {"smiles": "O=[N+]([O-])c1ccc(S(=O)(=O)Nc2ccc3c(c2)OCCO3)cc1", "hERG current change (%, negative = inhibition) at 10uM": 3.95}, {"smiles": "COc1ccc(C(CNC(=O)c2oc3ccc(Br)cc3c2C)N2CCCCC2)cc1", "note": "(stereo not shown)", "hERG current change (%, negative = inhibition) at 10uM": -13.3}, {"smiles": "Cc1ccc(-n2c(=O)cc(N3CC(C)CC(C)C3)[nH]c2=O)cc1", "note": "(stereo not shown)", "hERG current change (%, negative = inhibition) at 10uM": 23.7}]}]}
